From paper PMC7862700, “An all-to-all approach to the identification of sequence-specific readers for epigenetic DNA modifications on cytosine”

Tests used:
Assay in all cases: DAPPL (digital affinity profiling via proximity ligation, sequencing); 10 mM Tris-HCl pH 7.5, 50 mM NaCl, 1 mM DTT, 4% glycerol, room temperature, 30 min; GST-TFs on glutathione beads, 16-mer random dsDNA library, 0.1% formaldehyde crosslink after washing; high values mean tight binding
FEV = molecular target: T1, FEV (Homo sapiens, UniProt Q99581 1-238); conditions: protein: recombinant; tags: N-terminal GST; dsDNA, one strand shown
T1 sequence: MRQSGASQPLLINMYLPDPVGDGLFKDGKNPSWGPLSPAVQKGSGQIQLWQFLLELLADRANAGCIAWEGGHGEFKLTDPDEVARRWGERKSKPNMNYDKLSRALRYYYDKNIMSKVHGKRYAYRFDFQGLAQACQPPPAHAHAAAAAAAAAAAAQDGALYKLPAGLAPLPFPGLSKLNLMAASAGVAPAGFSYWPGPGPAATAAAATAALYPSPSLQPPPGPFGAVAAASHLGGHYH
Outline: (§1)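 Pools of DNA-barcoded human transcription factors, expressed in yeast as GST fusions on glutathione beads and combined with a tag-only sample, were incubated with 200 nmole of a 16-mer random double-stranded DNA library. Incubation took 30 min at room temperature in Tris/NaCl/DTT/glycerol buffer and was followed by washing, 0.1% formaldehyde crosslinking, proximity ligation (BsaI/T4 ligase, 1 h, 37 °C), PCR amplification and sequencing on an Illumina NextSeq500. Binding signal is the ratio of a hexamer's read frequency for a factor to its frequency for the tag-only sample.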

ETV5 = ETV5 (Homo sapiens, UniProt P41161 1-510); conditions: protein: recombinant; tags: N-terminal GST; dsDNA, one strand shown
Outline: as §1

HSF1 = HSF1 (Homo sapiens, UniProt Q00613 1-529); conditions: protein: recombinant; tags: N-terminal GST; chain copies: 3; dsDNA, one strand shown
Outline: as §1

SPIC = molecular target: T2, SPIC (Homo sapiens, UniProt Q8N5J4 1-248); conditions: protein: recombinant; tags: N-terminal GST; dsDNA, one strand shown
T2 sequence: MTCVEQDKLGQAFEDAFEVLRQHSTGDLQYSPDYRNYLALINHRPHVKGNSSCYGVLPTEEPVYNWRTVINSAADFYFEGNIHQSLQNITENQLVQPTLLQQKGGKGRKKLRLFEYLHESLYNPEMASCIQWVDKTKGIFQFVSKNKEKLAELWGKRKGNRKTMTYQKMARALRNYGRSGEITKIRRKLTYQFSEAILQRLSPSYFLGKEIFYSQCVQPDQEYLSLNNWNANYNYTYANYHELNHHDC
Outline: as §1

ELF4 = ELF4 (Homo sapiens, UniProt Q99607 1-663); conditions: protein: recombinant; tags: N-terminal GST; dsDNA, one strand shown
Outline: as §1

ELK4 = molecular target: T3, ELK4 (Homo sapiens, UniProt P28324-2 1-405); conditions: protein: recombinant; tags: N-terminal GST; dsDNA, one strand shown
T3 sequence: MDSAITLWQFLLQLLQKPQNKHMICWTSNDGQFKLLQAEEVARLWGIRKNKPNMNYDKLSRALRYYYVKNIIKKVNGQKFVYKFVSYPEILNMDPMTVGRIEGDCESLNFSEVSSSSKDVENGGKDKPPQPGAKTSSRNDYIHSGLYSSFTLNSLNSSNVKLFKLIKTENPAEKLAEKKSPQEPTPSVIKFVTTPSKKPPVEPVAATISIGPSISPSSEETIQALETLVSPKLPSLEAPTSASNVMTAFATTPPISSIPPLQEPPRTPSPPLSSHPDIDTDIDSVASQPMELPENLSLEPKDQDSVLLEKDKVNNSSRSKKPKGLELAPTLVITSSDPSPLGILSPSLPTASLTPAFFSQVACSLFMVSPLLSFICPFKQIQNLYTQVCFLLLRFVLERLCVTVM
Outline: as §1

ETV2 = molecular target: T4, ETV2 (Homo sapiens, UniProt O00321 1-342); conditions: protein: recombinant; tags: N-terminal GST; dsDNA, one strand shown
T4 sequence: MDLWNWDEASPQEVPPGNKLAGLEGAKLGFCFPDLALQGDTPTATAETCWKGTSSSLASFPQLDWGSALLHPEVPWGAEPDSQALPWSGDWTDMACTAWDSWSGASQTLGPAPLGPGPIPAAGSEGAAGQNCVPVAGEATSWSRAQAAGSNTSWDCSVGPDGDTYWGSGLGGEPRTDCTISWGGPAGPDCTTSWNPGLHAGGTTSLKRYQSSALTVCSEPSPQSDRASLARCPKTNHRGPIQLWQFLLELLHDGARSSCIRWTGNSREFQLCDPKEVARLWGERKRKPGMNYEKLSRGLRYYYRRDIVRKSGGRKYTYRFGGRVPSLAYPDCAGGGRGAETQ
Outline: as §1

ELF3 = molecular target: T5, ELF3 (Homo sapiens, UniProt P78545 1-371); conditions: protein: recombinant; tags: N-terminal GST; dsDNA, one strand shown
T5 sequence: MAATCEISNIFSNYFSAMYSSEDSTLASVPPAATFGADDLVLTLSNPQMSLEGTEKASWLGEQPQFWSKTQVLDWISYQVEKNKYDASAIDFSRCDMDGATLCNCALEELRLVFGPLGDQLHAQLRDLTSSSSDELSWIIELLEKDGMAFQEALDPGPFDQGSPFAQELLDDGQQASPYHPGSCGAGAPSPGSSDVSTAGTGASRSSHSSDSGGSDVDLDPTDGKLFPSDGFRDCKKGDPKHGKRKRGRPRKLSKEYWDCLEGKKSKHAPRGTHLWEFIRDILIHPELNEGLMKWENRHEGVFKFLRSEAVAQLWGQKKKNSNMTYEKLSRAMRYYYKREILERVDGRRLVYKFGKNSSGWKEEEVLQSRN
Outline: as §1

CRX = CRX (Homo sapiens, UniProt O43186 1-299); conditions: protein: recombinant; tags: N-terminal GST; dsDNA, one strand shown
Outline: as §1

ETV1 = ETV1 (Homo sapiens, UniProt P50549 1-477); conditions: protein: recombinant; tags: N-terminal GST; dsDNA, one strand shown
Outline: as §1

ERF = molecular target: T6, ERF (Homo sapiens, UniProt P50548 1-548); conditions: protein: recombinant; tags: N-terminal GST; dsDNA, one strand shown
T6 sequence: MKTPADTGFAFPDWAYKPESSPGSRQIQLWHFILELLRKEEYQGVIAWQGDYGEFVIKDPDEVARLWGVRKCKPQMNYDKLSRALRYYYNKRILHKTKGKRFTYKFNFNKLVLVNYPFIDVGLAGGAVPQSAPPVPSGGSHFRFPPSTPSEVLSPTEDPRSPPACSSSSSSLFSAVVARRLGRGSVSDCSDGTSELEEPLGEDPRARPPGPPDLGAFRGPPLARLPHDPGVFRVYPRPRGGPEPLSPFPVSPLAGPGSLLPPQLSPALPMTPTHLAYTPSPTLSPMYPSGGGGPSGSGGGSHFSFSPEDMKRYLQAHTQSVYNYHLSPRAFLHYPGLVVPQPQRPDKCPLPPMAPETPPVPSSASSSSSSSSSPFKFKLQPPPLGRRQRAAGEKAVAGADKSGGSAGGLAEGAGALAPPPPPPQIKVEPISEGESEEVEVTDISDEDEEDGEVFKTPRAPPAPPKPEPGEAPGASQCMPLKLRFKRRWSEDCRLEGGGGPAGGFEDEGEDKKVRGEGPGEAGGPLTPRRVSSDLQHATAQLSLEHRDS
Outline: as §1

ETV3L = molecular target: T7, ETV3L (Homo sapiens, UniProt Q6ZN32 1-361); conditions: protein: recombinant; tags: N-terminal GST; dsDNA, one strand shown
T7 sequence: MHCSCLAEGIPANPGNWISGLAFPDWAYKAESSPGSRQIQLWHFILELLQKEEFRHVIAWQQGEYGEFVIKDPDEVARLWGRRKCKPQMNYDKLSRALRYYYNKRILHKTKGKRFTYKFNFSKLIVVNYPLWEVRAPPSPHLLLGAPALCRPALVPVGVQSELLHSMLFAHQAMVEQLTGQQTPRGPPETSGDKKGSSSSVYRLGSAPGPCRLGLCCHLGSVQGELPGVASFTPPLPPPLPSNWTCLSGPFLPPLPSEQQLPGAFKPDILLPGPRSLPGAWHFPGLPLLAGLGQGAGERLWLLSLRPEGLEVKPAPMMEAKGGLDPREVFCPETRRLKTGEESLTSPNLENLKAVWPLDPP
Outline: as §1

ETS2 = molecular target: T8, ETS2 (Homo sapiens, UniProt P15036 1-469); conditions: protein: recombinant; tags: N-terminal GST; dsDNA, one strand shown
T8 sequence: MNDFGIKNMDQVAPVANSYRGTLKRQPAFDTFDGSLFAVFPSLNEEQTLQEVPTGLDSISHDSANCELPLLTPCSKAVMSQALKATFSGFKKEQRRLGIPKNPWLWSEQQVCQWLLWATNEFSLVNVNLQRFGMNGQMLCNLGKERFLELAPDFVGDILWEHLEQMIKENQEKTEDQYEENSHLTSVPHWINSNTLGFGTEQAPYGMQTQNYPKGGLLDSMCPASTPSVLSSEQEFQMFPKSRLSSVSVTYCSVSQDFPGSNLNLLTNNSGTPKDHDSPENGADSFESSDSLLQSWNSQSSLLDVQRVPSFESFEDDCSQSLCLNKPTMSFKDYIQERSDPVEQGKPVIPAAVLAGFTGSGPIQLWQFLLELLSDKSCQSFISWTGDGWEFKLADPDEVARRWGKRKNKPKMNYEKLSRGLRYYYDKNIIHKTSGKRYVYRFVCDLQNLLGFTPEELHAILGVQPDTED
Outline: as §1

SPDEF = molecular target: T9, SPDEF (Homo sapiens, UniProt O95238 1-335); conditions: protein: recombinant; tags: N-terminal GST; dsDNA, one strand shown
T9 sequence: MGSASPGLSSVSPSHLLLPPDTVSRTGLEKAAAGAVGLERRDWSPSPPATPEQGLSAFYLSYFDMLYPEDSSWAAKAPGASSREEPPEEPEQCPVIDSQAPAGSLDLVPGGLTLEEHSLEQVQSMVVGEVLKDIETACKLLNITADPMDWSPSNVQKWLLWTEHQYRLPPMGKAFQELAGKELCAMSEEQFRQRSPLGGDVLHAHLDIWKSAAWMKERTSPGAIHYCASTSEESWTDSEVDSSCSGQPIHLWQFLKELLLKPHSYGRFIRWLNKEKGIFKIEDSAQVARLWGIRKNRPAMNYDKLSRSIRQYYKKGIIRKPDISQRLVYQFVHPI
Outline: as §1

ETV7 = molecular target: T10, ETV7 (Homo sapiens, UniProt Q9Y603 1-341); conditions: protein: recombinant; tags: N-terminal GST; dsDNA, one strand shown
T10 sequence: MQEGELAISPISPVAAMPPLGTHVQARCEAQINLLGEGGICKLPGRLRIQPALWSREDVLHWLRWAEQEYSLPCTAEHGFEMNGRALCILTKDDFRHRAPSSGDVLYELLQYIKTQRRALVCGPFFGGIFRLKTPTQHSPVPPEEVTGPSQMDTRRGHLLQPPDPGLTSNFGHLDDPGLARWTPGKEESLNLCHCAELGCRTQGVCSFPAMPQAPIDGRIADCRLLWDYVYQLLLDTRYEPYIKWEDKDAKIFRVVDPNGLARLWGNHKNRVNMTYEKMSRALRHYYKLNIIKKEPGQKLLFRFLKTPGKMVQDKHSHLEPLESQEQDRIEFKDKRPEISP
Outline: as §1

ELF5 = molecular target: T11, ELF5 (Homo sapiens, UniProt Q9UKW6-2 1-255); conditions: protein: recombinant; tags: N-terminal GST; dsDNA, one strand shown
T11 sequence: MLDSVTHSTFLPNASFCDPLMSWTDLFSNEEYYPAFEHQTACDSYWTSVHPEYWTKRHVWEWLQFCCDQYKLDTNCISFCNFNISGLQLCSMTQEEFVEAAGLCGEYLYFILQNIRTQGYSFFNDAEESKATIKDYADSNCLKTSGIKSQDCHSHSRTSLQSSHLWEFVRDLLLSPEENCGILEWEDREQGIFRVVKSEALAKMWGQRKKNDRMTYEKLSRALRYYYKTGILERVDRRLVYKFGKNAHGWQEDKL
Outline: as §1

ETV3 = molecular target: T12, ETV3 (Homo sapiens, UniProt P41162-2 1-143); conditions: protein: recombinant; tags: N-terminal GST; dsDNA, one strand shown
T12 sequence: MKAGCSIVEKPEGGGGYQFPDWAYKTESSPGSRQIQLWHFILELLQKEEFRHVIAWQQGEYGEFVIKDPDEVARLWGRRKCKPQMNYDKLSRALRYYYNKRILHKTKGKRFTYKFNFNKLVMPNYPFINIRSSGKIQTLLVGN
Outline: as §1

ETV6 = ETV6 (Homo sapiens, UniProt P41212 1-452); conditions: protein: recombinant; tags: N-terminal GST; dsDNA, one strand shown
Outline: as §1

Sequence of CRX (O43186 whole entry): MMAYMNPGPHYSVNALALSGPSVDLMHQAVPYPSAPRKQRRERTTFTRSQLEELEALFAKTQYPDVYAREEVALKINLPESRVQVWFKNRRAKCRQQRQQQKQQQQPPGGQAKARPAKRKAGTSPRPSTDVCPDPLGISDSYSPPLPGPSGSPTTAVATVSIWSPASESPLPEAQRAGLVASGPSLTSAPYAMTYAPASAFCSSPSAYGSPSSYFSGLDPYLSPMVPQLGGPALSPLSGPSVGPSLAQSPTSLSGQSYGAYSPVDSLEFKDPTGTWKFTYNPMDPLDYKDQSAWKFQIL
Sequence of ETV1 (P50549 whole entry): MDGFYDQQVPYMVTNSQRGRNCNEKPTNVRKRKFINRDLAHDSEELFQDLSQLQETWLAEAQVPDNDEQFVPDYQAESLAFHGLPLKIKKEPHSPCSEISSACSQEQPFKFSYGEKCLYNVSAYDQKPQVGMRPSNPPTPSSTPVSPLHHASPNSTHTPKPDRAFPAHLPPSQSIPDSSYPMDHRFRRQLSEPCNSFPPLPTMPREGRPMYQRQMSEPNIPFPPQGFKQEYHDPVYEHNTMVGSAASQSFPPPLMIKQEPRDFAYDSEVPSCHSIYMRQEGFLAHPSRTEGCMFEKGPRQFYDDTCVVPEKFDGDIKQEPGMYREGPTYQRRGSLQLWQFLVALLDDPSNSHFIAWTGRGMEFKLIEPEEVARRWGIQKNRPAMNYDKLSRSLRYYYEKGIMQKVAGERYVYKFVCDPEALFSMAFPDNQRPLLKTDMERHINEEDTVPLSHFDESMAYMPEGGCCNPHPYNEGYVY
Sequence of ETV6 (P41212 whole entry): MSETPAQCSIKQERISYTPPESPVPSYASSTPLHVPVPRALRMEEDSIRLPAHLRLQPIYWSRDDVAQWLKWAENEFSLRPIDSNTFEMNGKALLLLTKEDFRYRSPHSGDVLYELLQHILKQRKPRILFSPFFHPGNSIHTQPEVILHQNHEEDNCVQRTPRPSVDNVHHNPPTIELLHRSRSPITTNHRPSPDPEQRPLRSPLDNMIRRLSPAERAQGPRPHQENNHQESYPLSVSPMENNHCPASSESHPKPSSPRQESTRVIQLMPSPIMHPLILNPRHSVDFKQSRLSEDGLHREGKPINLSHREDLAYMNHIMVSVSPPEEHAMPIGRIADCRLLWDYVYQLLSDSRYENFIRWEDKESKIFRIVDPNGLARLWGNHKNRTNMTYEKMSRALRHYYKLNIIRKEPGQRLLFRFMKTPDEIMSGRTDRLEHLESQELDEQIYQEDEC
Sequence of ETV5 (P41161 whole entry): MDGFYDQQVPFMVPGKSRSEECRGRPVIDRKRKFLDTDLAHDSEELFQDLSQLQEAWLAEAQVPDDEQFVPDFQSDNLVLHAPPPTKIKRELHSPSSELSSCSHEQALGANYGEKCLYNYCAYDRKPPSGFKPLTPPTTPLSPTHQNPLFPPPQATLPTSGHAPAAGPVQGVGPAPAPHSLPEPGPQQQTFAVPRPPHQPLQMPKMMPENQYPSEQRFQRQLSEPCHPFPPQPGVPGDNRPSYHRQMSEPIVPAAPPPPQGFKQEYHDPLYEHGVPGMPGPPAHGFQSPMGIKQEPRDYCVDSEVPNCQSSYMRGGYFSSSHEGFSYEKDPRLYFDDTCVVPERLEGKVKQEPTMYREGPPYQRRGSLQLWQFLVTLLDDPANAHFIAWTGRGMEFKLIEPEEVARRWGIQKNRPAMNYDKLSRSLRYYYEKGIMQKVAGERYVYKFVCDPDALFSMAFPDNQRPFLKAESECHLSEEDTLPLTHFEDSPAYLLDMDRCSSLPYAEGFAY
Sequence of HSF1 (Q00613 whole entry): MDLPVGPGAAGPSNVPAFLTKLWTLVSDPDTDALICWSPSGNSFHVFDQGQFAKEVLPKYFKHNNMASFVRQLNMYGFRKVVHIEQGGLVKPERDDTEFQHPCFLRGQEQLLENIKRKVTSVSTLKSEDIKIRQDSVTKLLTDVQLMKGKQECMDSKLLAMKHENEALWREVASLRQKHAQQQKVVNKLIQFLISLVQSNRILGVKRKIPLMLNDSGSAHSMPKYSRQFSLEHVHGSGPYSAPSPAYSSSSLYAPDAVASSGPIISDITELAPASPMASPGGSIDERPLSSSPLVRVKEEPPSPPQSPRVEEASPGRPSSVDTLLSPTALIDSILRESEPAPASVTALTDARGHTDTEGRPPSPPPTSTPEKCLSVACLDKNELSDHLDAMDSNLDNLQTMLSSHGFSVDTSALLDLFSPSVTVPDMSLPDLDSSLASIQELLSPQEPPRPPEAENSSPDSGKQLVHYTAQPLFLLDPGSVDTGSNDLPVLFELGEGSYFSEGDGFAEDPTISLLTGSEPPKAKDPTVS
Sequence of ELF4 (Q99607 whole entry): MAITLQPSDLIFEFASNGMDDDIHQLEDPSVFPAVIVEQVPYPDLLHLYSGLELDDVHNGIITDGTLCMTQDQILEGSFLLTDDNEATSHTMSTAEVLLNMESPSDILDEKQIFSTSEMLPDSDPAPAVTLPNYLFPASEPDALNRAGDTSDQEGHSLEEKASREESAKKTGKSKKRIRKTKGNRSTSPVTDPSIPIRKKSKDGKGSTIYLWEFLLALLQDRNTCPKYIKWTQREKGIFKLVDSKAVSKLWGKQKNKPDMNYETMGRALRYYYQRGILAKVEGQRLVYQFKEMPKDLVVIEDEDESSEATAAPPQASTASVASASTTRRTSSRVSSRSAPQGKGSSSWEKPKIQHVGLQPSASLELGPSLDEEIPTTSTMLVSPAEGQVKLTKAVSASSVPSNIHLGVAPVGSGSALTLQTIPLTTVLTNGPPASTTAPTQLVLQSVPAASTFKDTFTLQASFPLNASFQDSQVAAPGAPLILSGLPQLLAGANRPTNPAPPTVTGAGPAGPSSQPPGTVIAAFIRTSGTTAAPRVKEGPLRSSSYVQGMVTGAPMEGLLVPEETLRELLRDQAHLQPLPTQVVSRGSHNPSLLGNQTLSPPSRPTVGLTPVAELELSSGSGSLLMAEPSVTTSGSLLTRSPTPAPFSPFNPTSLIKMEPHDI

GCTCCG
binding signal (FEV): 1.42 fold enrichment (6-mer frequency, TF over GST control)
binding signal (ETV5): 1.33 fold enrichment (6-mer frequency, TF over GST control)
binding signal (HSF1): 1.2 fold enrichment (6-mer frequency, TF over GST control)
binding signal (SPIC): 1.54 fold enrichment (6-mer frequency, TF over GST control)
binding signal (ELF4): 1.39 fold enrichment (6-mer frequency, TF over GST control)
binding signal (ELK4): 1.33 fold enrichment (6-mer frequency, TF over GST control)
binding signal (ETV2): 1.32 fold enrichment (6-mer frequency, TF over GST control)
binding signal (ELF3): 1.32 fold enrichment (6-mer frequency, TF over GST control)
binding signal (CRX): 1.07 fold enrichment (6-mer frequency, TF over GST control)
binding signal (ETV1): 1.27 fold enrichment (6-mer frequency, TF over GST control)
binding signal (ERF): 1.26 fold enrichment (6-mer frequency, TF over GST control)
binding signal (ETV3L): 1.33 fold enrichment (6-mer frequency, TF over GST control)
binding signal (ETS2): 1.33 fold enrichment (6-mer frequency, TF over GST control)
binding signal (SPDEF): 1.34 fold enrichment (6-mer frequency, TF over GST control)
binding signal (ETV7): 1.27 fold enrichment (6-mer frequency, TF over GST control)
binding signal (ELF5): 1.25 fold enrichment (6-mer frequency, TF over GST control)
binding signal (ETV3): 1.2 fold enrichment (6-mer frequency, TF over GST control)
binding signal (ETV6): 1.19 fold enrichment (6-mer frequency, TF over GST control)
